Results filed as inconclusive are left out. Calls of active or inactive are those of the source. Calls follow the shape of the dose curve; as a rule, active = well fitted cell-killing curve with a large enough effect; inconclusive = small, poorly fitted or top-dose-only effect, or effect the other way; inactive = no such curve, though single readings can be large or run the other way.
Assay: Quantitative High-Throughput drug screen in 47 multiple myeloma cell lines against the NCATS MIPE library collection: KMS28BM_JCRB cell viability assay (AID 1919874); also: nearly all actives have a fitted effect of over 35% in size
Conditions: CellTiter-Glo ATP, 48 h; series mostly up to 45.8 µM
Text: PI: Beverly A. Mock Ph.D.
Laboratory of Cancer Biology and Genetics,
Center for Cancer Research, National Cancer Institute,
National Institute of Health, Bethesda, Maryland
Drug resistance and disease progression are common in multiple myeloma (MM) patients, underscoring the need for new therapeutic combinations. […] We hypothesized that effective combinations would reduce MYC expression and enhance p16 activity. […] These preclinical data identify potentially useful drug combinations for evaluation in drug-resistant MM and reveal potential mechanisms of combined drug sensitivity.
Described herein is the primary MIPE qHTS used to cherrypick compounds. Validated compounds were then further tested for potential synergistic activiy.
[1] Peat TJ, Gaikwad SM, Dubois W, Gyabaah-Kessie N, Zhang S, Gorjifard S, Phyo Z, Andres M, Hughitt VK, Simpson RM, Miller MA, Girvin AT, Taylor A, Williams D, D'Antonio N, Zhang Y, Rajagopalan A, Flietner E, Wilson K, Zhang X, Shinn P, Klumpp-Thomas C, McKnight C, Itkin Z, Chen L, Kazandijian D, Zhang J, Michalowski AM, Simmons JK, Keats J, Thomas CJ, Mock BA. Drug combinations identified by high-throughput screening promote cell cycle transition and upregulate Smad pathways in myeloma. Cancer Lett. 2023 Aug 1;568:216284. doi: 10.1016/j.canlet.2023.216284. Epub 2023 Jun 24. PMID: 37356470; PMCID: PMC10408729.
SEQUENCE No. (e.g., 1, 2, 3, etc.); […] (e.g., Cells, Incubation, Reagent, etc.); VALUE and DESCRIPTION.
1; Cells; 5 uL; white, solid bottom 1536-well Greiner assay plate.
2; Compounds; 23 nL; Kalypsis pin tool (Wako USA) equipped with a 1536-well pin head to transfer to the assay plates.
3; Incubation; 48 hours; 37C incubation.
4; Reagent;5uL; CellTiter Glo (Promega).
5; Detector; 425V; Luminescence; Viewlux PerkinElmer.
NOTES (numbers refer to Sequence numbers above)
1. The cell-based screening methods employed in this study were like those previously published. Briefly, the corresponding myeloma cell lines were screened in 1,536-well plates with 500 cells, 5-uL per well for inhibition of cell viability (assessed by measuring ATP levels with CellTiterGlo).
2. NCATS MIPE 4.0 library of approved and investigational drugs were added using the Kalypsis pin tool. Wells treated with DMSO only for 100% viability and media only for 0% viability were used as controls.
3. The assay plates were covered and incubated for 48 hours in a 37C, 5% CO2 incubator with controlled humidity.
4. After 48 hours, CellTilter-GloTM luminescent substrate mix (Promega) reagent was added to the assay plate and plates we incubated for 5 min at room temperature.
5. Signal was measured as median relative luminescence units on a ViewLux (PerkinElmer) multiplate reader.
[1] Heske CM, Davis MI, Baumgart JT, Wilson K, Gormally MV, Chen L, Zhang X, Ceribelli M, Duveau DY, Guha R, Ferrer M, Arnaldez FI, Ji J, Tran HL, Zhang Y, Mendoza A, Helman LJ, Thomas CJ. Matrix Screen Identifies Synergistic Combination of PARP Inhibitors and Nicotinamide Phosphoribosyltransferase (NAMPT) Inhibitors in Ewing Sarcoma. Clin Cancer Res. 2017 Dec 1;23(23):7301-7311. doi: 10.1158/1078-0432.CCR-17-1121. Epub 2017 Sep 12. PMID: 28899971; PMCID: PMC6636827.
Potency is read from the fitted curve at half-maximal effect.

Row | SMILES | Potency
1 | CN1CC(=O)NC1=NC(=O)Nc1cccc(Cl)c1 | inactive
2 | COc1ccc2c(c1)CC[C@H]1[C@@H]2CC[C@]2(C)[C@@H](NCCCCCCN3C(=O)C=CC3=O)CC[C@H]12 | inactive
3 | Cc1cc2nc3c(=O)[nH]c(=O)nc-3n(CC(O)C(O)C(O)CO)c2cc1C (stereo not given) | 5.9 µM (active)
4 | Cc1[nH]c(C=C2C(=O)Nc3ccc(S(=O)(=O)N(C)c4cccc(Cl)c4)cc32)c(C)c1C(=O)N1CCN(C)CC1 | 16.6 µM (active)
5 | CC(C)C[C@@H](C(=O)N[C@H](C(=O)OC1CCCC1)c1ccccc1)[C@H](O)C(=O)NO | 20.9 µM (active)
6 | C=CCc1cccc(C=NNC(=O)CN2CCN(Cc3ccccc3)CC2)c1O | 7.43 µM (active)
7 | N#Cc1ccc(Oc2ccc3c(c2)COB3O)cc1 | inactive
8 | CN1CCc2c(n(Cc3ccc(C(=O)NO)cc3)c3ccccc23)C1 | 18.7 µM (active)
9 | COc1ccc(-c2nc3ccc(C4=NNC(=O)CC4C)cc3[nH]2)cc1 (stereo not given) | inactive
10 | C[C@@]1(C(=O)Nc2ccc(F)nc2)CCCN1c1nc(Nc2cc(C3CC3)[nH]n2)c2cccn2n1 | 0.0372 µM (active)
11 | N#CC(c1ccc(Cl)cc1)c1c(Cl)cc(-n2ncc(=O)[nH]c2=O)cc1Cl (stereo not given) | inactive
12 | CCN(CCO)CCCOc1ccc2c(Nc3cc(CC(=O)Nc4cccc(F)c4)[nH]n3)ncnc2c1 | 0.0372 µM (active)
13 | CN1C(=O)C[C@H](C(=O)N[C@@H](Cc2cnc[nH]2)C(=O)N2CCC[C@@H]2C(N)=O)NC1=O | 8.33 µM (active)
14 | CN1CCN(c2ncc(-c3cc(Cl)cc(Cl)c3Cl)c(N)n2)CC1 | inactive
15 | O=C(NC[C@H](O)CO)c1ccncc1Nc1ccc(I)cc1F | inactive
16 | O=C(C=Cc1ccc(O)cc1)c1ccc(O)cc1O | 14.8 µM (active)
17 | CC(C)(C)c1nc(-c2cccc(NS(=O)(=O)c3c(F)cccc3F)c2F)c(-c2ccnc(N)n2)s1 | inactive
18 | CC=C1C2C=C(C)CC1(N)c1ccc(=O)[nH]c1C2 (stereo not given) | inactive
19 | Nc1[nH]nc2nnc(-c3c(-c4ccccc4)nn4ccccc34)cc12 | 0.166 µM (active)
20 | COc1cc2c(cc1OC)[C@@H]1Cc3ccc(OC)c(OC)c3CN1CC2 | 8.33 µM (active)

Row | SMILES | Potency
21 | C[C@]12CCC3=C4CCC(=O)C=C4CC[C@@H]3[C@H]1CC[C@@]2(O)CC#N | inactive
22 | CC[C@H](CC#N)OC(=O)N[C@@H](C)c1cccc(NC(=O)Nc2ccc(-c3cnco3)c(OC)c2)c1 | 2.09 µM (active)
23 | Cc1ccc(C2=Nc3ccc(Cl)cc3OC2)cc1 | inactive
24 | Nc1ccn([C@@H]2O[C@H](CO)[C@@H](O)[C@H]2O)c(=O)n1 | inactive
25 | CN(C)CC[C@H](CSc1ccccc1)Nc1ccc(S(=O)(=O)NC(=O)c2ccc(N3CCN(Cc4ccccc4-c4ccc(Cl)cc4)CC3)cc2)cc1[N+](=O)[O-] | 1.87 µM (active)
26 | COc1nccc(-c2c(-c3ccc(F)cc3)ncn2C2CCNCC2)n1 | 0.469 µM (active)
27 | CNC1CCC(N(Cc2cccc(-c3ccncc3)c2)C(=O)c2sc3ccccc3c2Cl)CC1 (stereo not given) | 18.7 µM (active)
28 | OC[C@H]1O[C@@H](Oc2ccc(O)cc2)[C@H](O)[C@@H](O)[C@H]1O | inactive
29 | CC1C(=O)OC2C(O)C34C5CC(C(C)(C)C)C36C(OC(=O)C6O)OC4(C(=O)O5)C12O (stereo not given) | inactive
30 | CC(C)C[C@H](NC(=O)c1cc2ccccc2s1)C(=O)N1CCN(C(=O)[C@H](CO)NS(=O)(=O)c2ccc(Cl)cc2Cl)CC1 | 20.9 µM (active)
31 | O=C1C(CCC(O)c2ccc(F)cc2)C(c2ccc(O)cc2)N1c1ccc(F)cc1 (stereo not given) | inactive
32 | Cc1ccc(NC(=O)c2ccc(CN3CCN(C)CC3)cc2)cc1Nc1nc(-c2cccnc2)cs1 | 20.9 µM (active)
33 | Cc1cnc(CNC(=O)c2c(=O)c3ccc(N4CCCN(C)CC4)nc3n3c2sc2ccccc23)cn1 | inactive
34 | CN1CCC[C@H]1CCO[C@](C)(c1ccccc1)c1ccc(Cl)cc1 | 5.26 µM (active)
35 | COc1cccc(OC)c1-c1cc(C(=O)NC2(C(=O)O)C3CC4CC(C3)CC2C4)nn1-c1ccnc2cc(Cl)ccc12 (stereo not given) | inactive
36 | CC(NCCc1ccc(O)cc1)C(O)c1ccc(O)cc1 (stereo not given) | inactive
37 | CCN(CC)CCCCNc1nc2cc(Cl)c(Cl)cc2nc1-c1ccc(-c2cccs2)s1 | 7.43 µM (active)
38 | Cc1cccc2c1CC[C@H](CN1CCC(c3c(Cl)cccc3Cl)CC1)C[C@@H]2O | 14.8 µM (active)
39 | NCc1c[nH]c(=S)n1[C@H]1CCc2c(F)cc(F)cc2C1 | 20.9 µM (active)
40 | C[C@@H]1O[C@@H](O[C@H]2CC[C@@]3(C)[C@H](CC[C@@H]4[C@H]3C[C@@H](O)[C@]3(C)[C@@H](C5=CC(=O)OC5)CC[C@]43O)C2)C[C@H](O)[C@@H]1O[C@H]1C[C@H](O)[C@H](O[C@H]2C[C@H](O)[C@@H](O)[C@@H](C)O2)[C@H](C)O1 (stereo in doubt) | 0.0959 µM (active)

From PubChem BioAssay (NCATS)
